# Assay results taken from PubChem BioAssay (EPA / NIEHS).
# Calls of active or inactive are those of the source. How the source made its calls: active means hit-call score of the fitted dose curve at least 0.9, where 1 is the maximum; inactive means score below 0.9.
# Target: Hypoxia-inducible factor 1-alpha (Homo sapiens) (UniProt Q16665)
# Assay: ATG_HIF1a_CIS: Attagene CIS-FACTORIAL HepG2 Assay for human Hypoxia Inducible Factor 1 (HIF1A) (AID 2282951)
# Details: HepG2 Attagene cis-factorial HIF1a reporter transcription; actives raise or lower the signal
# Method in brief: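 Transient MRTU transfection of human HepG2 liver cells, 24 h compound treatment, then total RNA isolation, oligo(dT) reverse transcription, PCR amplification, fluorescent labelling and capillary electrophoresis of reporter fragments. Gain or loss relative to DMSO.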
# Hypoxia-inducible factor 1-alpha (Homo sapiens), sequence (Q16665 whole entry, looked up): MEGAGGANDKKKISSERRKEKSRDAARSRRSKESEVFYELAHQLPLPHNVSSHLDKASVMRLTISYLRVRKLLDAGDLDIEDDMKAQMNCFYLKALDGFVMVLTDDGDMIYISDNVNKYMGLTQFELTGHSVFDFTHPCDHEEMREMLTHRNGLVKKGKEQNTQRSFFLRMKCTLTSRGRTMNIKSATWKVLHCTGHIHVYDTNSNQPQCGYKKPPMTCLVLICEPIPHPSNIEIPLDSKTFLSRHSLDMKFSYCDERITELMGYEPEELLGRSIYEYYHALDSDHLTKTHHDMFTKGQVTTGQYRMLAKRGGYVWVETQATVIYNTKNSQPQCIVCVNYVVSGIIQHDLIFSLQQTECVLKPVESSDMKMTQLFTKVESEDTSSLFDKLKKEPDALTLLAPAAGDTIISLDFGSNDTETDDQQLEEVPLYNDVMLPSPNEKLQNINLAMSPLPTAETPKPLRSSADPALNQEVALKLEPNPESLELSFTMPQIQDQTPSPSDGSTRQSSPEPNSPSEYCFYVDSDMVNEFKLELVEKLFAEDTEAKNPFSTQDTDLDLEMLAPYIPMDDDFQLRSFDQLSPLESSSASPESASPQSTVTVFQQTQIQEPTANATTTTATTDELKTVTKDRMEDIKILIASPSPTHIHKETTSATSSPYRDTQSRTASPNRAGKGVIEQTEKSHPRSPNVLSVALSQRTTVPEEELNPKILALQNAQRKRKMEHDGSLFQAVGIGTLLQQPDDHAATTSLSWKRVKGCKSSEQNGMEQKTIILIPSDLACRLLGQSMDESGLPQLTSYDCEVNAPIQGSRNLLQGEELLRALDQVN
SMILES,outcome,AC50
NC(=O)c1ccccc1O,inactive,
C=CCOc1c(Br)cc(Br)cc1Br,inactive,
CCc1c(C(=O)O)c(=O)cnn1-c1ccc(Cl)cc1,inactive,
CCCCCCCCCCCCCCCC(=O)OCC,inactive,
C=CC(=O)OCCOC1C2CCC1C1CC=CC12 (stereo not given),inactive,
C=COCCCC,inactive,
O=C1CCCCCCCCCCCCCCCO1,,122 µM (active)
CCCCCCCC[N+](C)(CCCCCCCC)CCCCCCCC,,0.000753 µM (active)
CC(=O)[C@@]1(O)CC[C@H]2[C@@H]3C[C@H](C)C4=CC(=O)C=C[C@]4(C)[C@@]3(F)[C@@H](O)C[C@@]21C,inactive,
O=Nc1ccc(O)cc1,inactive,
Cc1ccc(C2OC[C@@H]3OC(c4ccc(C)cc4)O[C@H]([C@H](O)CO)[C@@H]3O2)cc1 (stereo not given in full),inactive,
C1=CCCC1,,48.6 µM (active)
C=CC(=O)OCC(Br)CBr (stereo not given),inactive,
NNC(=O)c1cccc(C(=O)NN)c1,inactive,
CCCC(C)CCC(C)=O (stereo not given),inactive,
CCN(CCC#N)c1ccc(N=Nc2c(Cl)cc([N+](=O)[O-])cc2Cl)cc1,,43.3 µM (active)
COC(F)(F)C(F)(C(F)(F)F)C(F)(F)F,inactive,
CCc1nccnc1C,inactive,
O=[N+]([O-])c1ccc(CO)cc1,inactive,
C=C(C)CCO,inactive,
O=S(=O)(O)c1cc(S(=O)(=O)O)c2ccc3c(S(=O)(=O)O)cc(S(=O)(=O)O)c4ccc1c2c43,inactive,
CC(C)=CCC/C(C)=C\C#N,inactive,
Nc1nc2ccccc2[nH]1,inactive,
CC=C1CC2C=CC1C2 (stereo not given),inactive,
CC(C)c1ccc2c(C(C)C)cc(C(C)C)c(S(=O)(=O)O)c2c1,inactive,
